Compounds without any hit were thinned out: in the full panel of roughly 79,000, 15% have a hit. Activity calls are given as the source filed them. Rule as the data show it: active = growth inhibition above about 70%; inactive = the rest.
Experiments:
[1] = NCI Yeast Anticancer Drug Screen. Data for the rad52 strain (AID 147);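 also: 0% = growth of vehicle-treated control cultures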; settings: S. cerevisiae rad52 mutant growth inhibition, stronger effect = higher value
Outline: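 DNA repair-defective yeast; compound exposure; growth scored against vehicle controls.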

[2] = NCI Yeast Anticancer Drug Screen. Data for the wt1 strain (AID 149);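 also: 0% = growth of vehicle-treated wt1 cultures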; settings: S. cerevisiae wt1 strain (SPY 50644) growth inhibition, stronger effect = higher value
Outline: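 Growth inhibition read against vehicle controls after compound exposure of the wt1 yeast strain.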

[3] = NCI Yeast Anticancer Drug Screen. Data for the mgt1 strain (AID 153); settings: S. cerevisiae mgt1 mutant growth inhibition, stronger effect = higher value
Outline: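 Growth inhibition relative to vehicle controls was scored for the mgt1 yeast strain after compound exposure.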

[4] = NCI Yeast Anticancer Drug Screen. Data for the rad50 strain (AID 155);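 also: 0% = growth of vehicle-only cultures of the same strain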; settings: S. cerevisiae rad50 strain growth inhibition, stronger effect = higher value
Outline: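 Readout: growth inhibition relative to vehicle-treated cultures. Compound exposure was carried out in a genetically defined yeast strain deficient in DNA damage repair.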

[5] = NCI Yeast Anticancer Drug Screen. Data for the mec2-1 strain (AID 157); settings: S. cerevisiae mec2-1 strain, stronger effect = higher value
Outline: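 Growth inhibition is read against vehicle-treated controls after compound exposure of the mec2-1 yeast strain, which is defective in DNA damage repair or cell cycle control.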

[6] = NCI Yeast Anticancer Drug Screen. Data for the rad14 strain (AID 159);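 also: 0% = growth of vehicle-treated control cultures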; settings: S. cerevisiae rad14 strain growth inhibition, stronger effect = higher value
Outline: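 Growth inhibition vs vehicle controls; genetically altered yeast strain (DNA damage repair defect) treated with test compounds.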

[7] = NCI Yeast Anticancer Drug Screen. Data for the sgs1 mgt1 strain (AID 161);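 also: 0% = growth of cultures given vehicle only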; settings: S. cerevisiae sgs1 mgt1 strain, stronger effect = higher value
Outline: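 This yeast growth screen uses a strain with defined DNA-repair lesions; compound-treated growth is compared with vehicle-treated growth.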

[8] = NCI Yeast Anticancer Drug Screen. Data for the CLN2oe strain (AID 163);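 also: 0% = growth of vehicle-only control cultures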; settings: S. cerevisiae CLN2oe strain, stronger effect = higher value
Outline: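 Compound-treated yeast; growth vs vehicle ctrl = % inhibition. Genetically altered strain (cell-cycle control).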

[9] = NCI Yeast Anticancer Drug Screen. Data for the cln2 rad14 strain (AID 165);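 also: 0% = growth equal to vehicle treated cultures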; settings: S. cerevisiae cln2 rad14 strain, stronger effect = higher value
Outline: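 Growth inhibition, relative to vehicle-treated controls, is the read-out. The test organism is a yeast strain with defined genetic alterations, cln2 rad14.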

[10] = NCI Yeast Anticancer Drug Screen. Data for the bub3 strain (AID 167); settings: S. cerevisiae bub3 mutant strain, stronger effect = higher value
Outline: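 Readout: yeast growth inhibition, expressed relative to vehicle-only wells. The test organism is a mutant strain from a panel with lesions in DNA repair or checkpoint genes.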

[11] = NCI Yeast Anticancer Drug Screen. Data for the wt2 strain (AID 169);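 also: 0% = growth of vehicle-treated yeast cultures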; settings: S. cerevisiae wt2 strain growth inhibition, stronger effect = higher value
Outline: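 Compound exposure of yeast; growth compared with vehicle controls; inhibition reported.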

[12] = NCI Yeast Anticancer Drug Screen. Data for the mlh1 strain (AID 171);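 also: 0% = growth of vehicle-treated control cultures of the same strain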; settings: S. cerevisiae mlh1 strain growth inhibition, stronger effect = higher value
Outline: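 Compounds are applied to a genetically altered yeast strain, and its growth is compared with that of vehicle-treated cultures to give percent inhibition.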

[13] = NCI Yeast Anticancer Drug Screen. Data for the sgs1 strain (AID 173);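 also: 0% = growth of vehicle-only control cultures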; settings: S. cerevisiae sgs1 mutant, stronger effect = higher value
Outline: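 Compounds applied to genetically altered yeast; growth compared with vehicle-treated cultures to give % inhibition.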

[14] = NCI Yeast Anticancer Drug Screen. Data for the mlh1 rad18 strain (AID 175); settings: S. cerevisiae mlh1 rad18 strain growth inhibition, stronger effect = higher value
Outline: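 Cells of a genetically altered yeast strain, deficient in DNA damage repair, were treated with compound. Their growth was then compared with that of vehicle-treated cultures to give inhibition.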

[15] = NCI Yeast Anticancer Drug Screen. Data for the rad18 strain (AID 177); settings: S. cerevisiae rad18 mutant growth inhibition, stronger effect = higher value
Outline: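 Compounds are applied to a repair-deficient yeast strain, and growth is compared with that of vehicle-treated cultures to give percent inhibition.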

[16] = at 5.0 µM (retest, dose inferred, filed as 0.5)
[17] = at 50.0 µM (retest, dose inferred, filed as 5.0)

Measured: growth inhibition

C=CC(C)(O)CCC1C(=C)C(O)CC2C(C)(C)CCCC12C (stereo unspecified)
active: [1]; at 100.0 µM 72% | [4]; at 100.0 µM 84% | [6]; at 100.0 µM 80% | [7]; [17] 81% | [7]; at 50.0 µM 80.5% | [10]; [17] 80% | [10]; at 50.0 µM 73% | [13]; at 100.0 µM 72% | [15]; at 100.0 µM 80%
inactive: [1]; at 1.2 µM 27% | [1]; at 3.7 µM 26% | [1]; at 11.0 µM 27% | [1]; at 33.0 µM 54% | [2]; at 1.2 µM -26% | [2]; at 3.7 µM -10% | [2]; at 11.0 µM -17% | [2]; at 33.0 µM -11% | [2]; at 100.0 µM 69% | [3]; at 1.2 µM -4% | [3]; at 3.7 µM -16% | [3]; at 11.0 µM -24% | [3]; at 33.0 µM 14% | [3]; at 100.0 µM 66% | [4]; at 1.2 µM 15% | [4]; at 3.7 µM 19% | [4]; [16] 36% | [4]; at 11.0 µM 19% | [4]; at 33.0 µM 61% | [4]; [17] 43% | [4]; at 50.0 µM 63.6% | [5]; at 1.2 µM -3% | [5]; at 3.7 µM 9% | [5]; [16] 48% | [5]; at 11.0 µM -10% | [5]; at 33.0 µM 4% | [5]; [17] 52% | [5]; at 50.0 µM 44.5% | [5]; at 100.0 µM 50% | [6]; at 1.2 µM -7% | [6]; at 3.7 µM -20% | [6]; at 11.0 µM -18% | [6]; at 33.0 µM 40% | [7]; [16] -23% | [8]; at 1.2 µM -8% | [8]; at 3.7 µM -34% | [8]; at 11.0 µM -8% | [8]; at 33.0 µM -16% | [8]; at 100.0 µM 28% | [9]; [16] 50% | [9]; [17] 66% | [9]; at 50.0 µM 16.7% | [10]; at 1.2 µM -4% | [10]; at 3.7 µM 7% | [10]; [16] 19% | [10]; at 11.0 µM 1% | [10]; at 33.0 µM 31% | [10]; at 100.0 µM 69% | [11]; at 1.2 µM -2% | [11]; at 3.7 µM -12% | [11]; at 11.0 µM -13% | [11]; at 33.0 µM 28% | [11]; at 100.0 µM 69% | [12]; at 1.2 µM -4% | [12]; at 3.7 µM -12% | [12]; at 11.0 µM -17% | [12]; at 33.0 µM 9% | [12]; at 100.0 µM 42% | [13]; at 1.2 µM 11% | [13]; at 3.7 µM 23% | [13]; at 11.0 µM 20% | [13]; at 33.0 µM 53% | [14]; [16] 23% | [14]; [17] 45% | [14]; at 50.0 µM 63.9% | [15]; at 1.2 µM -14% | [15]; at 3.7 µM -19% | [15]; at 11.0 µM -15% | [15]; at 33.0 µM 49%

c1ccc2c(c1)sc1nc3ccncc3nc12
inactive: [1]; at 1.2 µM 5% | [1]; at 3.7 µM 16% | [1]; at 11.0 µM 38% | [1]; at 33.0 µM 61% | [2]; at 1.2 µM 0% | [2]; at 3.7 µM 13% | [2]; at 11.0 µM 21% | [2]; at 33.0 µM 20% | [2]; at 100.0 µM 29% | [3]; at 1.2 µM 2% | [3]; at 3.7 µM -2% | [3]; at 11.0 µM -1% | [3]; at 33.0 µM -1% | [3]; at 100.0 µM 2% | [4]; at 3.7 µM 35% | [4]; [16] -55% | [4]; at 11.0 µM 61% | [5]; at 1.2 µM 5% | [5]; at 3.7 µM 1% | [5]; [16] -38% | [5]; at 11.0 µM 0% | [5]; at 33.0 µM 3% | [5]; [17] -8% | [5]; at 50.0 µM 28.1% | [5]; at 100.0 µM 9% | [6]; at 1.2 µM 21% | [6]; at 3.7 µM 10% | [6]; at 11.0 µM 11% | [6]; at 33.0 µM 19% | [6]; at 100.0 µM 29% | [7]; [16] -61% | [7]; [17] -16% | [7]; at 50.0 µM 3.7% | [9]; [16] -50% | [9]; [17] -8% | [9]; at 50.0 µM 9.05% | [10]; at 1.2 µM 10% | [10]; at 3.7 µM 3% | [10]; [16] -51% | [10]; at 11.0 µM 8% | [10]; at 33.0 µM 11% | [10]; [17] 1% | [10]; at 50.0 µM 6.1% | [10]; at 100.0 µM 20% | [11]; at 1.2 µM 13% | [11]; at 3.7 µM 12% | [11]; at 11.0 µM 17% | [11]; at 33.0 µM 17% | [11]; at 100.0 µM 29% | [12]; at 1.2 µM -5% | [12]; at 3.7 µM -1% | [12]; at 11.0 µM 1% | [12]; at 33.0 µM 8% | [12]; at 100.0 µM 12% | [13]; at 1.2 µM -5% | [13]; at 3.7 µM -8% | [13]; at 11.0 µM 3% | [13]; at 33.0 µM 9% | [13]; at 100.0 µM 13% | [14]; [16] -110% | [14]; [17] -30% | [14]; at 50.0 µM 32.7% | [15]; at 1.2 µM 0% | [15]; at 3.7 µM -3% | [15]; at 11.0 µM 1% | [15]; at 33.0 µM 10% | [15]; at 100.0 µM 22%
active: [1]; at 100.0 µM 92% | [4]; at 1.2 µM 79% | [4]; at 33.0 µM 76% | [4]; [17] 87% | [4]; at 50.0 µM 90% | [4]; at 100.0 µM 87%

CCCCCCCCCCCCCCCCCCNC
active: [1]; at 100.0 µM 95% | [2]; at 100.0 µM 86% | [3]; at 100.0 µM 96% | [4]; [17] 90% | [4]; at 100.0 µM 87% | [5]; [17] 95% | [5]; at 100.0 µM 96% | [6]; at 100.0 µM 75% | [7]; [17] 97% | [7]; at 50.0 µM 81.2% | [8]; at 100.0 µM 77% | [9]; [17] 92% | [10]; [17] 96% | [10]; at 50.0 µM 87.1% | [10]; at 100.0 µM 94% | [11]; at 100.0 µM 82%
inactive: [1]; at 1.2 µM 15% | [1]; at 3.7 µM -4% | [1]; at 11.0 µM 0% | [1]; at 33.0 µM 14% | [2]; at 1.2 µM 5% | [2]; at 3.7 µM 17% | [2]; at 11.0 µM 12% | [2]; at 33.0 µM 15% | [3]; at 1.2 µM 17% | [3]; at 3.7 µM 25% | [3]; at 11.0 µM 21% | [3]; at 33.0 µM 26% | [4]; at 1.2 µM -10% | [4]; at 3.7 µM 1% | [4]; [16] 34% | [4]; at 11.0 µM -2% | [4]; at 33.0 µM 17% | [4]; at 50.0 µM 68.5% | [5]; at 1.2 µM 14% | [5]; at 3.7 µM 3% | [5]; [16] 50% | [5]; at 11.0 µM -3% | [5]; at 33.0 µM 18% | [5]; at 50.0 µM 69% | [6]; at 1.2 µM -22% | [6]; at 3.7 µM -16% | [6]; at 11.0 µM -16% | [6]; at 33.0 µM -9% | [7]; [16] -6% | [8]; at 1.2 µM 13% | [8]; at 3.7 µM 19% | [8]; at 11.0 µM 2% | [8]; at 33.0 µM -4% | [9]; [16] 32% | [9]; at 50.0 µM 8.1% | [10]; at 1.2 µM 12% | [10]; at 3.7 µM 15% | [10]; [16] 50% | [10]; at 11.0 µM 32% | [10]; at 33.0 µM 20% | [11]; at 1.2 µM -35% | [11]; at 3.7 µM -17% | [11]; at 11.0 µM -40% | [11]; at 33.0 µM -24%

Source: PubChem BioAssay (NCI)
